{
  "source": "PubChem BioAssay (EPA / NIEHS)",
  "note": "Activity calls are given as the source filed them. How the source made its calls: active means hit-call score of the fitted dose curve at least 0.9, where 1 is the maximum; inactive means score below 0.9.",
  "data": [
    {"assay": "BSK_SAg_Proliferation: Cell Proliferation Assessment in the BioMAP Diversity Plus: SAg Assay (AID 2283095);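 further: relative cell number as total protein by SRB absorbance in sub-confluent culture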", "details": "primary human HUVEC with PBMC", "outline": "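A human primary co-culture of umbilical vein endothelium and blood mononuclear cells receives compound; relative cell number is quantified at 96 h by SRB staining and 560 nm absorbance, with DMSO-referenced bidirectional curve fitting.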", "values": [
      {"compound": "COP(=O)(NC(C)=O)SC", "note": "(stereo unspecified)", "outcome": "inactive"},
      {"compound": "CCOP(=O)(SC(C)CC)N1CCSC1=O", "note": "(stereo unspecified)", "outcome": "inactive"},
      {"compound": "Cc1ccn2nc(S(=O)(=O)Nc3c(F)cccc3F)nc2n1", "outcome": "inactive"},
      {"compound": "CN1COCN(Cc2cnc(Cl)s2)C1=N[N+](=O)[O-]", "outcome": "inactive"},
      {"compound": "CC1=NNC(=O)N(/N=C/c2cccnc2)C1", "outcome": "inactive"},
      {"compound": "CNC(=O)Oc1cccc2c1OC(C)(C)O2", "AC50": "20 µM (active)"},
      {"compound": "S=C1NCCN1", "outcome": "inactive"},
      {"compound": "CCCSP(=O)(OCC)SCCC", "outcome": "inactive"},
      {"compound": "CCCCOC(=O)[C@@H](C)Oc1ccc(Oc2ccc(C#N)cc2F)cc1", "outcome": "inactive"},
      {"compound": "CCOC(=O)COc1cc(-c2nn(C)c(OC(F)F)c2Cl)c(F)cc1Cl", "outcome": "inactive"},
      {"compound": "CON=C(C(=O)OC)c1ccccc1CON=C(C)c1cccc(C(F)(F)F)c1", "AC50": "3.9 µM (active)"},
      {"compound": "FC(F)C(F)(F)OCC(Cn1cncn1)c1ccc(Cl)cc1Cl", "note": "(stereo unspecified)", "AC50": "23 µM (active)"},
      {"compound": "CCc1cccc(C)c1N(C(=O)CCl)C(C)COC", "note": "(stereo unspecified)", "outcome": "inactive"},
      {"compound": "CCC(=O)Nc1ccc(Cl)c(Cl)c1", "outcome": "inactive"},
      {"compound": "CSc1nc(NC(C)C)nc(NC(C)C)n1", "outcome": "inactive"},
      {"compound": "CCOP(=O)(NC(C)C)Oc1ccc(SC)c(C)c1", "note": "(stereo unspecified)", "outcome": "inactive"},
      {"compound": "CCOP(=S)(OCC)Oc1ccc([N+](=O)[O-])cc1", "AC50": "32.1 µM (active)"},
      {"compound": "CCOP(=O)(OCC)Oc1cc(C)nc(C(C)C)n1", "outcome": "inactive"},
      {"compound": "CC[C@H](C)[C@H]1O[C@]2(C=C[C@@H]1C)C[C@@H]1C[C@@H](C/C=C(\\C)[C@@H](O[C@H]3C[C@H](OC)[C@@H](O[C@H]4C[C@H](OC)[C@@H](NC)[C@H](C)O4)[C@H](C)O3)[C@@H](C)/C=C/C=C3\\CO[C@@H]4[C@H](O)C(C)=C[C@@H](C(=O)O1)[C@]34O)O2", "AC50": "1.69 µM (active)"},
      {"compound": "COc1ccc(C(=CC(=O)N2CCOCC2)c2ccc(Cl)cc2)cc1OC", "AC50": "12.9 µM (active)"},
      {"compound": "C[N+]1(C)CCCCC1", "outcome": "inactive"},
      {"compound": "CCOP(=S)(OCC)Oc1cc(C)nc(C(C)C)n1", "outcome": "inactive"},
      {"compound": "CCCCN(CC)c1c([N+](=O)[O-])cc(C(F)(F)F)cc1[N+](=O)[O-]", "AC50": "18.9 µM (active)"},
      {"compound": "CC(Oc1cccc(Cl)c1)C(=O)O", "note": "(stereo unspecified)", "outcome": "inactive"},
      {"compound": "CCCCSP(=O)(SCCCC)SCCCC", "AC50": "36.2 µM (active)"},
      {"compound": "CCCCOC(=O)c1ccccc1C(=O)O", "outcome": "inactive"},
      {"compound": "O=C(O)c1cc(Oc2ccc(C(F)(F)F)cc2Cl)ccc1[N+](=O)[O-]", "outcome": "inactive"},
      {"compound": "COP(=O)(OC)SCn1c(=O)oc2cc(Cl)cnc21", "AC50": "12.2 µM (active)"},
      {"compound": "CNC(=O)ON=C(SC)C(=O)N(C)C", "AC50": "20 µM (active)"},
      {"compound": "CCOP(=S)(OCC)OC(Cl)C(Cl)(Cl)Cl", "note": "(stereo unspecified)", "AC50": "33.5 µM (active)"},
      {"compound": "CCCOc1nn(C(=O)NS(=O)(=O)c2ccccc2C(=O)OC)c(=O)n1C", "outcome": "inactive"},
      {"compound": "CSc1nnc(C(C)(C)C)c(=O)n1N", "outcome": "inactive"},
      {"compound": "CCOC(=O)CC(SP(=O)(OC)OC)C(=O)OCC", "note": "(stereo unspecified)", "outcome": "inactive"},
      {"compound": "CC(C)=CC1C(C(=O)OCN2C(=O)C3=C(CCCC3)C2=O)C1(C)C", "note": "(stereo unspecified)", "AC50": "26.1 µM (active)"},
      {"compound": "C#CC(C)(C)NC(=O)c1cc(Cl)cc(Cl)c1", "outcome": "inactive"},
      {"compound": "COP(=O)(OC)C(O)C(Cl)(Cl)Cl", "note": "(stereo unspecified)", "AC50": "8.98 µM (active)"}
    ]}
  ]
}
